# Laboratory results as given in ChEMBL document CHEMBL2218924, “A broad activity screen in support of a chemogenomic map for kinase signalling research and drug discovery” (Biochem J, 2013).
# Assays:
# [1] = target: T1, Ephrin type-A receptor 3 (Homo sapiens) (UniProt P29320); conditions: at 10 µM
# T1 sequence (whole entry): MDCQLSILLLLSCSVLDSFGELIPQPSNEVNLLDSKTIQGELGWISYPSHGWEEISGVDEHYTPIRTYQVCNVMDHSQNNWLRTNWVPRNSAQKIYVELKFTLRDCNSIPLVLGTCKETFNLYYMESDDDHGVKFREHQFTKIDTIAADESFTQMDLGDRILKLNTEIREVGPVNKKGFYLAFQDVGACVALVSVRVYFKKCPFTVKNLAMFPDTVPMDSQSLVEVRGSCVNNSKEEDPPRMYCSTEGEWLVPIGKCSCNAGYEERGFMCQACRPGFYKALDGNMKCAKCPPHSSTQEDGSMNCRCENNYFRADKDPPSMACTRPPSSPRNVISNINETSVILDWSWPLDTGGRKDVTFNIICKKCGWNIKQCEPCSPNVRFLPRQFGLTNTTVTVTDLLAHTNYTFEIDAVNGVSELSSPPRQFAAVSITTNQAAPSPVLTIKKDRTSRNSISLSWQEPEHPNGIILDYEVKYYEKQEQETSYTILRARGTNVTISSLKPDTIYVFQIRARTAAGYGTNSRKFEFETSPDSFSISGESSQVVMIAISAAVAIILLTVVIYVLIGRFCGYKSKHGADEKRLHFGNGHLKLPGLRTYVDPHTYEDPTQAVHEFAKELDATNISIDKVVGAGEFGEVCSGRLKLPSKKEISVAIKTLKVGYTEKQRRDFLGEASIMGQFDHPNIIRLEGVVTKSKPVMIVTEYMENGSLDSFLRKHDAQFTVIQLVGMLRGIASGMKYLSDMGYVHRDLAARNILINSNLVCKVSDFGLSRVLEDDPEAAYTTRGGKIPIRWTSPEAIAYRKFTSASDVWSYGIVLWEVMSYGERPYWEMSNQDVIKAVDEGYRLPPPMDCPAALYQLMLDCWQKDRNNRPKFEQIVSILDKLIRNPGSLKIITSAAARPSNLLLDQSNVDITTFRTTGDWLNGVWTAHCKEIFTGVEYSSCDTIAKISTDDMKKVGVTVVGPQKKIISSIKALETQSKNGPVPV
# [2] = target: Ephrin type-A receptor 4 (Homo sapiens) (UniProt P54764); conditions: at 1 µM
# [3] = target: Ephrin type-A receptor 4 (Homo sapiens) (UniProt P54764); conditions: at 10 µM
# [4] = target: Ephrin type-A receptor 5 (Homo sapiens) (UniProt P54756); conditions: at 1 µM
# [5] = target: Ephrin type-A receptor 5 (Homo sapiens) (UniProt P54756); conditions: at 10 µM
# [6] = target: Ephrin type-A receptor 7 (Homo sapiens) (UniProt Q15375); conditions: at 1 µM
# [7] = target: Ephrin type-A receptor 7 (Homo sapiens) (UniProt Q15375); conditions: at 10 µM
# [8] = target: T2, Ephrin type-A receptor 8 (Homo sapiens) (UniProt P29322); conditions: at 1 µM
# T2 sequence (whole entry): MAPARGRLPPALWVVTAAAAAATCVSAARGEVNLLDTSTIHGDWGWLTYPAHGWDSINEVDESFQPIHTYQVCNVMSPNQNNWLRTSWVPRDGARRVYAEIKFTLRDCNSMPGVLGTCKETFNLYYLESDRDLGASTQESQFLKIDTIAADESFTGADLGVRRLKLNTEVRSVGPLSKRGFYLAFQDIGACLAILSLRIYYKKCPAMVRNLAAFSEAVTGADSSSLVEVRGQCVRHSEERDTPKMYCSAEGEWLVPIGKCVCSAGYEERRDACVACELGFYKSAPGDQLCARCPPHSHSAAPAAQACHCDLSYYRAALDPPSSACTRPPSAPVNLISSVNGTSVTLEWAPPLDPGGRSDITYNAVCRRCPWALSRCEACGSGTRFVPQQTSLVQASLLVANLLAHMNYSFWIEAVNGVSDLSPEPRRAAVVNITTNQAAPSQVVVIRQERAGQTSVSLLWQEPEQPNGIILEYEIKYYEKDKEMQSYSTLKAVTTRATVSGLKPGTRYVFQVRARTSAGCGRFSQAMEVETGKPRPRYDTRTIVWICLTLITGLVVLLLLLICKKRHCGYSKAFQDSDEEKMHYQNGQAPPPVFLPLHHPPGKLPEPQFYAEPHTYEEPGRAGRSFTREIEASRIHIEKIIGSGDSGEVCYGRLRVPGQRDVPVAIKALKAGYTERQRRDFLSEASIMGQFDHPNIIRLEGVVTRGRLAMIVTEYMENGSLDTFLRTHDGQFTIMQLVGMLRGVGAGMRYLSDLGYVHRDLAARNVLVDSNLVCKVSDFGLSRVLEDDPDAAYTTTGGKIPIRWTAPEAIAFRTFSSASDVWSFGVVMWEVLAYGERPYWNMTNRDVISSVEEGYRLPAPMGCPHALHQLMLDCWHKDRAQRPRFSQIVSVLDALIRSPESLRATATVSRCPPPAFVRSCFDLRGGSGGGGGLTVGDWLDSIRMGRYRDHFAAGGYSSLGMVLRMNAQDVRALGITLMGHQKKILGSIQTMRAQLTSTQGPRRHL
# [9] = target: T2, Ephrin type-A receptor 8 (Homo sapiens); conditions: at 10 µM
# [10] = target: T3, Ephrin type-B receptor 1 (Homo sapiens) (UniProt P54762); conditions: at 1 µM
# T3 sequence (whole entry): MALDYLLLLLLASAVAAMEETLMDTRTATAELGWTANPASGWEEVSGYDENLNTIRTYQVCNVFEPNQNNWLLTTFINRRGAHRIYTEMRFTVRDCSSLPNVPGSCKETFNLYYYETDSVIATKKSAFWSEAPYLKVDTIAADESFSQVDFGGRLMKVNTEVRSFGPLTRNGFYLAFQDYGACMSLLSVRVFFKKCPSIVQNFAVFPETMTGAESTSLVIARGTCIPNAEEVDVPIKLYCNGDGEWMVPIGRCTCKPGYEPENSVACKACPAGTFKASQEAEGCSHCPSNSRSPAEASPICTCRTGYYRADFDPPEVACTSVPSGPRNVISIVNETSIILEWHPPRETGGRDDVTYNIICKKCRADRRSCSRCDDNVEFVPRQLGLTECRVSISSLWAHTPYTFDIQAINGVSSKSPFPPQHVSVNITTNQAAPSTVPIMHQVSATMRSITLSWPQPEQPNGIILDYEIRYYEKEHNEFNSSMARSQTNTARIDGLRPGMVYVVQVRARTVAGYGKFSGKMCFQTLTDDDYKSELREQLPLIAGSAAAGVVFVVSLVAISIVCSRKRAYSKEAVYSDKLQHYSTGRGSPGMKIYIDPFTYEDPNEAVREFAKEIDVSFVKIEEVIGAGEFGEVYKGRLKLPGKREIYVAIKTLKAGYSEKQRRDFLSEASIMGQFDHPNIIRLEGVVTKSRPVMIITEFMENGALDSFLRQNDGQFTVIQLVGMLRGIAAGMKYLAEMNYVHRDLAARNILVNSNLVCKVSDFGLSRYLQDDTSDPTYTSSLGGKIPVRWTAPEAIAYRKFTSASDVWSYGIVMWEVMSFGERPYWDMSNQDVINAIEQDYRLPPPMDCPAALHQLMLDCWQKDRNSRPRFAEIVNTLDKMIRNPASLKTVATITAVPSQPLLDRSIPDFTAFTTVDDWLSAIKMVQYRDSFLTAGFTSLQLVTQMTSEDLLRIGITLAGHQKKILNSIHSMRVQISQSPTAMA
# [11] = target: T3, Ephrin type-B receptor 1 (Homo sapiens); conditions: at 10 µM
# [12] = target: T4, Ephrin type-B receptor 2 (Homo sapiens) (UniProt P29323); conditions: at 1 µM
# T4 sequence (whole entry): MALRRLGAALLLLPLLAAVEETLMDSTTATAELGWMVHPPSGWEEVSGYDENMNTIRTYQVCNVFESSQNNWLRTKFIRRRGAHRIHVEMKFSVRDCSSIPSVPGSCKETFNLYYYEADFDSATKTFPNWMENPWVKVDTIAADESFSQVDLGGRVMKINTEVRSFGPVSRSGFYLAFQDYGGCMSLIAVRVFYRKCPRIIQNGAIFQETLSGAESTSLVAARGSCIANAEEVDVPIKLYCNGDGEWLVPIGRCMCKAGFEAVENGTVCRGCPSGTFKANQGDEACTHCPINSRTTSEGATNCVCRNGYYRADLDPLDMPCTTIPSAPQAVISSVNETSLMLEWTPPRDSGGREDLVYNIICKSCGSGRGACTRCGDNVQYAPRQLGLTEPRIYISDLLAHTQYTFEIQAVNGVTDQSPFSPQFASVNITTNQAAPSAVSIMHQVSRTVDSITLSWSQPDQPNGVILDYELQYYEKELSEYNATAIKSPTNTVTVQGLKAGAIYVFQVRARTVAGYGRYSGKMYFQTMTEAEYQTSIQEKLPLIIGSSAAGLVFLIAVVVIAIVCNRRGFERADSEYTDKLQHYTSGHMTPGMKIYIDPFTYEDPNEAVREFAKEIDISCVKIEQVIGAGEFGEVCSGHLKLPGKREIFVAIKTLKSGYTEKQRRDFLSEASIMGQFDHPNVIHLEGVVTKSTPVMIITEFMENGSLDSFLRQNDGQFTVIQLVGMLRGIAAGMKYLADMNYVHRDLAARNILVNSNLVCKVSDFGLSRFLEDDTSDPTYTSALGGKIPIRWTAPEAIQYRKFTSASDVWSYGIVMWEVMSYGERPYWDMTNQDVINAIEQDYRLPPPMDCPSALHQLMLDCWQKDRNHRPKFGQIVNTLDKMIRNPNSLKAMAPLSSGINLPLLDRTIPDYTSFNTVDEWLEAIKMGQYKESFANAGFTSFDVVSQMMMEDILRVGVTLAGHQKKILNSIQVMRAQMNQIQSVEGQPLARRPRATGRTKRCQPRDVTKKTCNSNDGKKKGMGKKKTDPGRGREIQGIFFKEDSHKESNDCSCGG
# [13] = target: T4, Ephrin type-B receptor 2 (Homo sapiens); conditions: at 10 µM
# [14] = target: T5, Ephrin type-B receptor 4 (Homo sapiens) (UniProt P54760); conditions: at 1 µM
# T5 sequence (whole entry): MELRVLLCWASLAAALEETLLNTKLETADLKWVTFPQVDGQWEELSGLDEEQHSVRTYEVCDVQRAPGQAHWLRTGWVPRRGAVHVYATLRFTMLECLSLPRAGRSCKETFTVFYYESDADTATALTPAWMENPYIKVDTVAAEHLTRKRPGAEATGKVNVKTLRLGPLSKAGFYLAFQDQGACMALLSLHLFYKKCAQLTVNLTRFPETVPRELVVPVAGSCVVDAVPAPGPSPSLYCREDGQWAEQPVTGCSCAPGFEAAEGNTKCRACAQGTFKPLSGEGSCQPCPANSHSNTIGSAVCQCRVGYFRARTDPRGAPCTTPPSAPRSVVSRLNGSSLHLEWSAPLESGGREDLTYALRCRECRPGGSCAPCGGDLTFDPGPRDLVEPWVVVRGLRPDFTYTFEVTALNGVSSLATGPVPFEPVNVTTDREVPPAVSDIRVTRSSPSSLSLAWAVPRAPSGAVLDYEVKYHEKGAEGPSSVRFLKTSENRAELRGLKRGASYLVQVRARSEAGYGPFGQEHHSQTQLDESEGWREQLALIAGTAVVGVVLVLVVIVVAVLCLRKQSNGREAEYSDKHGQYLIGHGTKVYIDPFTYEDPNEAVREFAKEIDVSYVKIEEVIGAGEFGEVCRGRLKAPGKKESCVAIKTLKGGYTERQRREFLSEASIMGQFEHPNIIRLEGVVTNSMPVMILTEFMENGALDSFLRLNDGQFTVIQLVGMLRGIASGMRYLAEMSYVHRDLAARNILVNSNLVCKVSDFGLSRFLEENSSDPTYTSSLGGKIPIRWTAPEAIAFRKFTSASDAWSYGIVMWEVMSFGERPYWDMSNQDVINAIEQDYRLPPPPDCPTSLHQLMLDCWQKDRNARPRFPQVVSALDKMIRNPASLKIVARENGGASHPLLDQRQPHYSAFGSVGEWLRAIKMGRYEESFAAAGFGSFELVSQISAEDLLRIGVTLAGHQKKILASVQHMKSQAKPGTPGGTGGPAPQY
# [15] = target: T5, Ephrin type-B receptor 4 (Homo sapiens); conditions: at 10 µM
# [16] = target: Receptor tyrosine-protein kinase erbB-4 (Homo sapiens) (UniProt Q15303); conditions: at 1 µM
# [17] = target: Receptor tyrosine-protein kinase erbB-4 (Homo sapiens) (UniProt Q15303); conditions: at 10 µM
# [18] = target: Focal adhesion kinase 1 (Homo sapiens) (UniProt Q05397); conditions: at 1 µM
# Ephrin type-A receptor 7 (Homo sapiens), sequence (Q15375 28-998 limits assumed): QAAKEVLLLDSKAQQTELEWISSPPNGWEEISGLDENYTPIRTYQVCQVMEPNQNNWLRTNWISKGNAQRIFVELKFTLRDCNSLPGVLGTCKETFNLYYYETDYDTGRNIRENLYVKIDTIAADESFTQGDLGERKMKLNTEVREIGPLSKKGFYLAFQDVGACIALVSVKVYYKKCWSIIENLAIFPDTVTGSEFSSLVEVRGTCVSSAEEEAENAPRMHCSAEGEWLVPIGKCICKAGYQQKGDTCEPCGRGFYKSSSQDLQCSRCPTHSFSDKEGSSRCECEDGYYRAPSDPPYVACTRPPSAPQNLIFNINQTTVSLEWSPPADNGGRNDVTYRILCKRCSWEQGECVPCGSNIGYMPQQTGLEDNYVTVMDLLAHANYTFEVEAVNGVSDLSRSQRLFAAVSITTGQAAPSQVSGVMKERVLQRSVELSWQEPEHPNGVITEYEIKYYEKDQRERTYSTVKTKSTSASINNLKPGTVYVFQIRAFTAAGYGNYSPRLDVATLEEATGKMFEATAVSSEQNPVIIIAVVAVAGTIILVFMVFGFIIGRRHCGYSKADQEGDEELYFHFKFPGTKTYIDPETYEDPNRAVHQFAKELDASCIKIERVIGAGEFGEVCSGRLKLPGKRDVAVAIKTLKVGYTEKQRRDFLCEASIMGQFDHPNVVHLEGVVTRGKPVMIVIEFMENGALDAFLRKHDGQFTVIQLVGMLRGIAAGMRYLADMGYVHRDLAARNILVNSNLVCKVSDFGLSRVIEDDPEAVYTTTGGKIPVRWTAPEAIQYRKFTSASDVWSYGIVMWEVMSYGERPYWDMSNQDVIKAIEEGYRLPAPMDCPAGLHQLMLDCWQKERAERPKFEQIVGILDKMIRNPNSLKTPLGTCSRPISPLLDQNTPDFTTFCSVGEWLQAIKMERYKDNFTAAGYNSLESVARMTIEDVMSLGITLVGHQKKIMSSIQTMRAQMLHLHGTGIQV
# Ephrin type-A receptor 4 (Homo sapiens), sequence (P54764 whole entry): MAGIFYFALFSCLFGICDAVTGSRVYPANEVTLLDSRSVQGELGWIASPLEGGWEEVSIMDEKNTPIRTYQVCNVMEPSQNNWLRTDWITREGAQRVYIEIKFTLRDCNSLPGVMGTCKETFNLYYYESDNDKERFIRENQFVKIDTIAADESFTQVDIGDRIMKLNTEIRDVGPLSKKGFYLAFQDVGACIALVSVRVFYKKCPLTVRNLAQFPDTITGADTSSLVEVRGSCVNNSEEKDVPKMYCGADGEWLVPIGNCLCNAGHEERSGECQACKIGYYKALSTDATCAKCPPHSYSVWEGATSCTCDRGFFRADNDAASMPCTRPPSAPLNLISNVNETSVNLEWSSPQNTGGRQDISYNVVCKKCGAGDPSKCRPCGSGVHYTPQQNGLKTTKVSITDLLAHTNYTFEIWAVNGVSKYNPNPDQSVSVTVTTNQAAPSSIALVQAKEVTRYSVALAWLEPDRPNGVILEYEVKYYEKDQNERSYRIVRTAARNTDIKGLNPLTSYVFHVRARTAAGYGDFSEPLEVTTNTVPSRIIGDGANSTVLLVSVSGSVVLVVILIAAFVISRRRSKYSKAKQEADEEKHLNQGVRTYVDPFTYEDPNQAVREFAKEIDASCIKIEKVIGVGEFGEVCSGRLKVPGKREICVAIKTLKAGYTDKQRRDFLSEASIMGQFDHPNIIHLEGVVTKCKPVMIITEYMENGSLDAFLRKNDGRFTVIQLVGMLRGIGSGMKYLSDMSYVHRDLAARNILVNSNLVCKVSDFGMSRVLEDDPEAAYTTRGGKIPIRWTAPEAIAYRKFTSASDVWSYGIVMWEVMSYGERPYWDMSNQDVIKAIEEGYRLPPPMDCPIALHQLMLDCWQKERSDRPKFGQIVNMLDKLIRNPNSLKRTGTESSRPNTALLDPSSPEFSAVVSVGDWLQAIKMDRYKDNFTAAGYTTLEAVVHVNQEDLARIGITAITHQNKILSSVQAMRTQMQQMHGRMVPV
# Receptor tyrosine-protein kinase erbB-4 (Homo sapiens), sequence (Q15303 whole entry): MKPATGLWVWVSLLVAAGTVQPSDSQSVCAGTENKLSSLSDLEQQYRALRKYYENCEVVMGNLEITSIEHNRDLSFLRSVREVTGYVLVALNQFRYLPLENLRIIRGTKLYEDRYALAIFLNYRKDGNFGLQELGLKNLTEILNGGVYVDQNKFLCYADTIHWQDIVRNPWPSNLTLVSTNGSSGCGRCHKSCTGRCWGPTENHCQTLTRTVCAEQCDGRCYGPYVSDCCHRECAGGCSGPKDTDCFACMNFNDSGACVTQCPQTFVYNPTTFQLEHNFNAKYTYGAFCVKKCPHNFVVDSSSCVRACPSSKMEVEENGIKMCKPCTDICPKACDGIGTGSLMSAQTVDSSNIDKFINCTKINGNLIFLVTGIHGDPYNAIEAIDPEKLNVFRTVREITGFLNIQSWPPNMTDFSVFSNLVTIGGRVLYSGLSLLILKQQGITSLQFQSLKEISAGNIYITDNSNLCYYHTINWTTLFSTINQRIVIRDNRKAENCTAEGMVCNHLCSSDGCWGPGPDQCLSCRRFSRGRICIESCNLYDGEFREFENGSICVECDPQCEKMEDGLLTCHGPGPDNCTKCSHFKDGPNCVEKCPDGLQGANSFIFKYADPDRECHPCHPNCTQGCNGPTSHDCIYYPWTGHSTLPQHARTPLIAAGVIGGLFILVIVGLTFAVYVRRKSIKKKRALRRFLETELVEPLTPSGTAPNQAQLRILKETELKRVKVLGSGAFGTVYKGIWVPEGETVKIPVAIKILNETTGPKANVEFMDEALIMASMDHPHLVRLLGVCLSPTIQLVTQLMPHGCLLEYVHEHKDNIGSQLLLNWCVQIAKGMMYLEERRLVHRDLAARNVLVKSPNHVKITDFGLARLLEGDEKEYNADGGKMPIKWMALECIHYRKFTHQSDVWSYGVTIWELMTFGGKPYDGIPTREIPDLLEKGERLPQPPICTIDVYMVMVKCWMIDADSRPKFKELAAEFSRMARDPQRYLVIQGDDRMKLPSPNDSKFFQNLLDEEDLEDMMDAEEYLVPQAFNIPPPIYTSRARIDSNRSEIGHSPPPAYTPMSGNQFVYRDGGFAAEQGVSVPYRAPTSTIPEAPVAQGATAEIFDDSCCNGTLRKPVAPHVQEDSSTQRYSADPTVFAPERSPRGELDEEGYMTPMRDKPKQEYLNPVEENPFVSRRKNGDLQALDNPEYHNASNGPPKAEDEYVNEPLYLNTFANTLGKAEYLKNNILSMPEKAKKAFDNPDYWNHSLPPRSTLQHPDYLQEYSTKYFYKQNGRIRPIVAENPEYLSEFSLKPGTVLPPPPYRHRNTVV
# Ephrin type-A receptor 5 (Homo sapiens), sequence (P54756 whole entry): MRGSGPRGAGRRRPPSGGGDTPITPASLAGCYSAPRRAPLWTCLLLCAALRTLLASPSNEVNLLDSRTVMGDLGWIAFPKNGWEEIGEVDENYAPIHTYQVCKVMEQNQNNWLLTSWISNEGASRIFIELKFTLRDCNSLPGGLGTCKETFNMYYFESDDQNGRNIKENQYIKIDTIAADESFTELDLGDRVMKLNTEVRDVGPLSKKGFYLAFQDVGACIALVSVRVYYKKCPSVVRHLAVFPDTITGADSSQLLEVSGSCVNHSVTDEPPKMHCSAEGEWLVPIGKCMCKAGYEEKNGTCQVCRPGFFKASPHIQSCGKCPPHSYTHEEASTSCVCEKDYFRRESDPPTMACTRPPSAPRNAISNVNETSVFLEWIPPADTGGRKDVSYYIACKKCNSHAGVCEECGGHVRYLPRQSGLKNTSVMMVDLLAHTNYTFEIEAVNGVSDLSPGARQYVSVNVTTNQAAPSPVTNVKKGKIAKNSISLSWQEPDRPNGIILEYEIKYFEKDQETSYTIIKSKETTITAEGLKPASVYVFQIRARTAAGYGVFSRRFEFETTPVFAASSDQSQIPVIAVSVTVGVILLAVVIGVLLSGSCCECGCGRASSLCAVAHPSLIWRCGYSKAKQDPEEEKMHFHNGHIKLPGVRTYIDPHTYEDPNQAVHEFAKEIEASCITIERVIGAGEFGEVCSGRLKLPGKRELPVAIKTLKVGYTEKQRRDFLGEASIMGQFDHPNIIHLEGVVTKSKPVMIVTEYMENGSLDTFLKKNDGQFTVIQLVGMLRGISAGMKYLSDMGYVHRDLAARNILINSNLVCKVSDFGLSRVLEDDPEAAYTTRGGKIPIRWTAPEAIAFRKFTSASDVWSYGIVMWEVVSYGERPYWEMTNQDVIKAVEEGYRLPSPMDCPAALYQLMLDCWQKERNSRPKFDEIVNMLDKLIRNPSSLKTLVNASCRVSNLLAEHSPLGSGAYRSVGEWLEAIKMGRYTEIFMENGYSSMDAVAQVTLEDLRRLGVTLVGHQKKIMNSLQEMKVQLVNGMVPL
compound,measurement,setting,value
CCn1cnc2c(Nc3cccc(Cl)c3)nc(N[C@@H]3CCCC[C@@H]3N)nc21,residual activity,[1],9%
same,residual activity,[2],98%
same,residual activity,[3],49%
same,residual activity,[4],70%
same,residual activity,[5],15%
same,residual activity,[6],78%
same,residual activity,[7],23%
same,residual activity,[8],89%
same,residual activity,[9],31%
same,residual activity,[10],32%
same,residual activity,[11],1%
same,residual activity,[12],56%
same,residual activity,[13],0%
same,residual activity,[14],51%
same,residual activity,[15],9%
same,residual activity,[16],83%
same,residual activity,[17],68%
same,residual activity,[18],53%
